# Measurements reported in the supplement of paper PMC8728848.
# The full list was thinned out, with the strongest signals kept by preference.
# B1: PX9961C-bth-497-22-497 (Bacteroides thetaiotaomicron) (protein)
# chain: DWLDLNTTSSVETGQAIVTLDDAQIALNGIYRLASGHSYYGDNYWYYGDCRAADVQARITKGDGKRVSPYYEYNVLASDNLNIVLPWNTVYKVIRQTNNLIQKIESGSIQSSDTKELNRIKSEALVMRGLSLFNLTRLFGMPYTNDKGASLGVPIETSPSDPTHKPSRSTVAQCYEQVVSDMSNALSGLRQETSNGYINYWAAQALLSRVYLNMGEYQKAYDAATDVIKNNGGRYQLYSYEEYPNVWGQDFQSESLFELYITLSEPSGGTGGEGAPMVYANEATVDWNNLILSEDFLNLLNEDPKDVRHCLTKESVIENNTGLPAAAMHEKVYLAKFPGKTGDDPKTNNICIIRLSEVYLNAAEAGLKKGTDIEEAQGYLNDIISRRTTDTSQQVSTETFTLDRILKERRKELVGEGEVFYDYLRNGLAIERKGSWHLETLKASNAQKIEATDLRIALPIPQSEIDANPNIQQNPR
# Columns and labels:
# Test in all cases: glycan array binding signal (z-score within array); higher = stronger binding
# Conditions in all cases: glycan notation: IUPAC condensed, linker removed
# [1] = biological target: GalNAc(b1-4)GlcNAc(b1-2)Man(a1-3)[GalNAc(b1-4)GlcNAc(b1-2)Man(a1-6)]Man(b1-4)GlcNAc(b1-4)GlcNAc
# Outline: (§1)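 Glycan array binding is given as a within-array Z-score, which can be read as non-binding when negative. The arrays, 3228 of them, came from the Consortium for Functional Glycomics database and were retained only where the protein sequence was available. Z-scores were averaged across arrays of the same protein sequence at different concentrations or buffers and across linkers.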
# GlcA(b1-3)GlcNAc = biological target: GlcA(b1-3)GlcNAc
# Outline: as §1
# [2] = biological target: GlcNAc(a1-4)Gal(b1-4)GalNAc
# Outline: as §1
# [3] = biological target: GlcNAc(a1-4)Gal(b1-4)GlcNAc(b1-3)Gal(b1-4)GlcNAc(b1-3)Gal(b1-4)GlcNAc
# Outline: as §1
# [4] = biological target: GlcNAc(b1-3)Gal(b1-4)GlcNAc(b1-3)Gal(b1-4)GlcNAc(b1-2)Man(a1-3)[GlcNAc(b1-3)Gal(b1-4)GlcNAc(b1-3)Gal(b1-4)GlcNAc(b1-2)Man(a1-6)]Man(b1-4)GlcNAc(b1-4)GlcNAc
# Outline: as §1
# [5] = biological target: GlcNAc(b1-3)Gal(b1-4)GlcNAc(b1-3)Gal(b1-4)GlcNAc(b1-3)Gal(b1-4)GlcNAc(b1-2)Man(a1-3)[GlcNAc(b1-3)Gal(b1-4)GlcNAc(b1-3)Gal(b1-4)GlcNAc(b1-3)Gal(b1-4)GlcNAc(b1-2)Man(a1-6)]Man(b1-4)GlcNAc(b1-4)GlcNAc
# Outline: as §1
# [6] = biological target: GlcNAc(b1-3)Gal(b1-4)GlcNAc(b1-3)Gal(b1-4)GlcNAc(b1-3)Gal(b1-4)GlcNAc(b1-3)Gal(b1-4)GlcNAc(b1-2)Man(a1-3)[GlcNAc(b1-3)Gal(b1-4)GlcNAc(b1-3)Gal(b1-4)GlcNAc(b1-3)Gal(b1-4)GlcNAc(b1-3)Gal(b1-4)GlcNAc(b1-2)Man(a1-6)]Man(b1-4)GlcNAc(b1-4)[Fuc(a1-6)]GlcNAc
# Outline: as §1
# [7] = biological target: GlcNAc(b1-3)Gal(b1-4)GlcNAc(b1-3)Gal(b1-4)GlcNAc(b1-3)Gal(b1-4)GlcNAc(b1-3)Gal(b1-4)GlcNAc(b1-2)[GlcNAc(b1-3)Gal(b1-4)GlcNAc(b1-3)Gal(b1-4)GlcNAc(b1-3)Gal(b1-4)GlcNAc(b1-3)Gal(b1-4)GlcNAc(b1-6)]Man(a1-6)[GlcNAc(b1-3)Gal(b1-4)GlcNAc(b1-3)Gal(b1-4)GlcNAc(b1-3)Gal(b1-4)GlcNAc(b1-3)Gal(b1-4)GlcNAc(b1-2)Man(a1-3)]Man(b1-4)GlcNAc(b1-4)[Fuc(a1-6)]GlcNAc
# Outline: as §1
# [8] = biological target: GlcNAc(b1-3)Gal(b1-4)GlcNAc(b1-6)[Gal(b1-3)]GalNAc
# Outline: as §1
# GlcNAc(b1-4)GlcNAc = biological target: GlcNAc(b1-4)GlcNAc
# Outline: as §1
# [9] = biological target: GlcNAc(b1-4)GlcNAc(b1-4)GlcNAc(b1-4)GlcNAc(b1-4)GlcNAc
# Outline: as §1
# Kdn(a2-6)Gal(b1-4)GlcNAc = biological target: Kdn(a2-6)Gal(b1-4)GlcNAc
# Outline: as §1
# Man(a1-6)Man = biological target: Man(a1-6)Man
# Outline: as §1
# [10] = biological target: Neu5Ac(a2-3)Gal(b1-3)GlcNAc(b1-3)Gal(b1-4)GlcNAc
# Outline: as §1
# [11] = biological target: Neu5Ac(a2-3)Gal(b1-3)[Fuc(a1-4)]GlcNAc(b1-3)Gal(b1-3)[Fuc(a1-4)]GlcNAc
# Outline: as §1
# [12] = biological target: Neu5Ac(a2-3)Gal(b1-3)[GlcNAc(b1-6)]GalNAc
# Outline: as §1
# [13] = biological target: Neu5Ac(a2-3)Gal(b1-4)GlcNAc(b1-2)Man(a1-3)[GlcNAc(b1-4)][Neu5Ac(a2-3)Gal(b1-4)GlcNAc(b1-2)Man(a1-6)]Man(b1-4)GlcNAc(b1-4)GlcNAc
# Outline: as §1
# [14] = biological target: Neu5Ac(a2-3)[GalNAc(b1-4)]Gal(b1-4)GlcNAc
# Outline: as §1
# Neu5Ac(a2-6)Gal = biological target: Neu5Ac(a2-6)Gal
# Outline: as §1
# [15] = biological target: Neu5Ac(a2-6)Gal(b1-4)GlcNAc(b1-2)Man
# Outline: as §1
# [16] = biological target: Neu5Ac(a2-6)Gal(b1-4)GlcNAc(b1-3)Gal(b1-4)GlcNAc(b1-3)Gal(b1-4)GlcNAc
# Outline: as §1
# [17] = biological target: Neu5Ac(a2-6)Gal(b1-4)GlcNAc(b1-3)Gal(b1-4)GlcNAc(b1-3)Gal(b1-4)GlcNAc(b1-2)Man(a1-3)[Neu5Ac(a2-6)Gal(b1-4)GlcNAc(b1-3)Gal(b1-4)GlcNAc(b1-3)Gal(b1-4)GlcNAc(b1-2)Man(a1-6)]GalNAc
# Outline: as §1
# [18] = biological target: Neu5Ac(a2-8)Neu5Ac(a2-3)Gal(b1-4)GlcNAc
# Outline: as §1
# [19] = biological target: Neu5Ac(a2-8)Neu5Ac(a2-3)[GalNAc(b1-4)]Gal(b1-4)Glc
# Outline: as §1
# [20] = biological target: Neu5Ac(a2-8)Neu5Ac(a2-8)Neu5Ac(a2-3)[Gal(b1-3)GalNAc(b1-4)]Gal(b1-4)Glc
# Outline: as §1
# [21] = biological target: Neu5Ac(a2-8)Neu5Gc(a2-3)Gal(b1-4)GlcNAc
# Outline: as §1
# Neu5Ac(b2-6)GalNAc = biological target: Neu5Ac(b2-6)GalNAc
# Outline: as §1
# [22] = biological target: Neu5Gc(a2-3)Gal(b1-3)GlcNAc
# Outline: as §1
# [23] = biological target: Neu5Gc(a2-8)Neu5Gc(a2-3)Gal(b1-4)GlcNAc(b1-3)Gal(b1-4)GlcNAc
# Outline: as §1
binder,measurement,setting,value
B1,glycan array binding signal (z-score),[1],1.18
same,glycan array binding signal (z-score),GlcA(b1-3)GlcNAc,0.671
same,glycan array binding signal (z-score),[2],-0.269
same,glycan array binding signal (z-score),[3],0.15
same,glycan array binding signal (z-score),[4],1.6
same,glycan array binding signal (z-score),[5],0.098
same,glycan array binding signal (z-score),[6],2.24
same,glycan array binding signal (z-score),[7],-0.034
same,glycan array binding signal (z-score),[8],1.56
same,glycan array binding signal (z-score),GlcNAc(b1-4)GlcNAc,-0.2
same,glycan array binding signal (z-score),[9],-0.492
same,glycan array binding signal (z-score),Kdn(a2-6)Gal(b1-4)GlcNAc,-0.057
same,glycan array binding signal (z-score),Man(a1-6)Man,-0.481
same,glycan array binding signal (z-score),[10],0.993
same,glycan array binding signal (z-score),[11],2.16
same,glycan array binding signal (z-score),[12],-0.029
same,glycan array binding signal (z-score),[13],-0.279
same,glycan array binding signal (z-score),[14],-0.469
same,glycan array binding signal (z-score),Neu5Ac(a2-6)Gal,0.311
same,glycan array binding signal (z-score),[15],-0.411
same,glycan array binding signal (z-score),[16],-0.506
same,glycan array binding signal (z-score),[17],0.689
same,glycan array binding signal (z-score),[18],-0.198
same,glycan array binding signal (z-score),[19],-0.361
same,glycan array binding signal (z-score),[20],-0.241
same,glycan array binding signal (z-score),[21],13.7
same,glycan array binding signal (z-score),Neu5Ac(b2-6)GalNAc,-0.424
same,glycan array binding signal (z-score),[22],-0.496
same,glycan array binding signal (z-score),[23],0.531
